Assay outcomes from PubChem BioAssay.
Cycloheximide cs: counter-screen hit for Shiga toxin inhibitors, cycloheximide | max response, % | cell reporter, cycloheximide protein synthesis inhibition counterscreen | 12% of 300,000 active; in the data active = max response mostly above about 13%, no sharp cut-off; inactive = mostly below about 14%; also: read at 38.3 µM for the half of the compounds with a filed dose; 0% is about no effect
Tb PYK inh: blocks Trypanosoma brucei pyruvate kinase. Q57TT1. TbPYK enzyme, Kinase-Glo Plus ATP luminescence, 45 min. Potency, µM (highest dose often 76.8 µM), without a hit: top-dose activity, negative = inhibition, actives largely listed as inhibitors. 0.12% of 410,000 active. AID 624173; also: potency is read from the fitted curve at half-maximal effect; % is scaled to controls: 0 for no effect and ±100 for the full control effect; nearly all actives have a fitted effect of over 50% in size
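Screened from lowest to highest concentration, compounds were pinned into TbPYK/substrate mixtures, and ADP (130 uM final) was added. Plates sat at room temperature for 45 min prior to Kinase-Glo Plus detection by luminescence.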
Shiga inhibitor: Shiga toxin inhibition | 9.2% of 290,000 active | AID 2315 | inhibition, % at 38.7 µM | Vero cells, Shiga toxin protein synthesis inhibition reporter; in the data active = inhibition mostly above about 28%, no sharp cut-off; inactive = mostly below about 43%; also: 0% is about no effect
LmPK inhibitor: LmPK (Leishmania mexicana) enzyme inhibition | purified LmPK, Kinase-Glo ATP luminescence, 1 h | Potency, µM (doses to about 57.5 µM), without a hit: at the top dose activity change, negative = inhibition, actives largely listed as inhibitors | 0.37% of 290,000 active; also: potency is read from the fitted curve at half-maximal effect; % is scaled to controls: 0 for no effect and ±100 for the full control effect
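Kinase-Glo luminescence read after 1 h RT reaction of 0.1 nM LmPK with 0.5 mM PEP and 0.1 mM ADP. Activity scaled between uninhibited and enzyme-free controls.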
FBPA Giardia inh: Giardia lamblia aldolase inhibition. purified Giardia FBPA. Potency, µM (series often up to 59.6 µM), without a hit: at the highest dose activity, negative = inhibition, hits mostly inhibitors. 0.71% of 290,000 active. AID 2451; also: potency is read from the fitted curve at half-maximal effect; % is scaled to controls: 0 for no effect and ±100 for the full control effect; nearly all actives have a fitted effect of over 55% in size
Target sequence (A8B2U2 whole entry, looked up): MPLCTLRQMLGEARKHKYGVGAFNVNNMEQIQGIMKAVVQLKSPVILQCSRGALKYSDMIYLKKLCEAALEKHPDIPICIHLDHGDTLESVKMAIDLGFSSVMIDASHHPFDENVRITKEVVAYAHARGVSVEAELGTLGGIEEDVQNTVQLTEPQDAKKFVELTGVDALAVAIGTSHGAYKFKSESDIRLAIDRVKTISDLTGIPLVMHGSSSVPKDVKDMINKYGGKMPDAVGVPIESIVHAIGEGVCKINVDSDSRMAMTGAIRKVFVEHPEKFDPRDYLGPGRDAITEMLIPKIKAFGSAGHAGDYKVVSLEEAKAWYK
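40 nM FBPA preincubated 10 min at RT with compound (up to 57.5 uM final), then substrate plus GAPDH/TPI/NAD/arsenate coupling and diaphorase/resazurin added. Fluorescence read after 20 min at RT, 525/598 nm.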
Sm TGR block: inhibitors of Schistosoma mansoni thioredoxin glutathione reductase; Q962Y6; purified TGR, DTNB reduction, TNB absorbance 405 nm; Potency, µM (highest dose often 114 µM), without a hit: top-dose activity change, negative = inhibition, hits mostly inhibitors; 3% of 360,000 active; AID 485364; also: potency is read from the fitted curve at half-maximal effect; % is scaled to controls: 0 for no effect and ±100 for the full control effect; nearly all actives have a fitted effect of over 60% in size
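TGR 20 nM + NADPH 100 uM (dispensed conc.), cpd preinc 15 min RT; start with NADPH (500 uM addition) then DTNB (15 mM addition). Kinetic TNB absorbance, 405 nm filter. Four-parameter Hill fit across titration.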
* hit, by the source's call; u = inconclusive; x = no result given; [ ] = another dose, or the depositor's remark. The entries come from a sample that favours hits as a whole. Unless noted, calls follow the shape of the dose curve; as a rule, active = well fitted curve in the direction sought with a large enough effect; inconclusive = small, poorly fitted or top-dose-only effect, or another doubt; inactive = no such curve, though single readings can be large; an effect the other way counts as inactive or inconclusive.

SMILES	Cycloheximide cs	Tb PYK inh	Shiga inhibitor	LmPK inhibitor	FBPA Giardia inh	Sm TGR block
CCN(C[C@H]1N[C@@](Cc2ccccc2)(C(=O)OC)[C@H]2C(=O)N(C)C(=O)[C@@H]12)S(=O)(=O)c1ccc(-c2ccccc2)cc1	x	-1%	x	x	x	x
CCN1C(=O)/C(=C/c2ccc(C)s2)NC1=S	18	-26%	8	0%	-15%	-23%
COC(=O)c1ccc(CSc2nc3c([nH]c4ccccc43)c(=O)n2-c2ccc(Cl)cc2)o1	x	-1%	x	x	x	-6%
COc1ccc(N2C(=O)CC(Nc3cccc(C(C)=O)c3)C2=O)cc1OC (stereo not drawn)	10	-4%	51	5%	-3%	56µM*
Fc1cc(F)c(F)c(SCn2cc(Br)cn2)c1F	x	0%	x	x	x	-7%
Cc1ccc2[nH]c(C(=O)N3CCC(C(N)=O)CC3)cc2c1	16	-4%	x	10%	2%	-5%
CCC(=O)O[C@]1(C(=O)CCl)[C@@H](C)CC2C3C[C@H](F)C4=CC(=O)C=CC4(C)[C@@]3(F)C(O)CC21C (stereo partly drawn)	x	-5%	x	x	x	x
Cc1cc(OCC(=O)NCCO)ccc1Cl	-3	3%	7	-5%	3%	-4%
COC(=O)c1nn(-c2ccc(OC)cc2)c(=O)cc1O	6	-5%	20	2%	u	1%
Cn1cc(CN2CCC(n3nccc3NC(=O)c3ccc4c(c3)OCO4)CC2)cn1	x	-9%	x	x	x	x
CC1=C(C(=O)Nc2ccccn2)C(c2ccc(F)cc2)n2ncnc2N1 (stereo not drawn)	15*	0%	42	0%	8%	-18%
CCN(CC)c1ccc(-c2nc(-c3ccccn3)no2)cc1[N+](=O)[O-]	x	-4%	x	x	x	50µM*
CCOC(=O)CCc1c(C)c2ccc(O)cc2oc1=O	13*	1%	-1	5%	11%	4%
O=C(c1ccc(F)cc1)N1CCCC(c2ccccc2)C1 (stereo not drawn)	-3	-5%	11	0%	11%	x
Cc1ccc(NC(=O)CC2SC(=NC3CCCCC3)NC2=O)cc1 (stereo not drawn)	1	1%	1	-5%	0%	50µM*
CCOc1cc(/C=C2\N=C3CCCCCN3C2=O)ccc1O	36*	6%	97*	-1%	-1%	u
Cc1sc(NC(=O)c2ccccc2F)c(CN2CCCCC2C)c1C (stereo not drawn)	71*	-3%	61*	-3%	-5%	u
Cc1ccc(-c2nc3ccccc3s2)cc1NC(=O)c1cc(-n2cnnc2)ccc1Cl	38*	3%	85*	0%	0%	-32%
O=C(NCC(=O)N1CCN(c2ccccc2)CC1)c1ccco1	22	-4%	21	5%	3%	-20%
CC(C)N1C(=O)S/C(=C/c2ccc3c(c2)n(C)c(=O)n3C)C1=O	-4	3%	-4	-1%	0%	7%
CC1CCCC(NC(=O)COC(=O)/C=C/c2ccco2)C1C (stereo not drawn)	x	-4%	x	x	x	45µM*
Cc1ccccc1NC(=O)C(C)OC(=O)C1CCCO1 (stereo not drawn)	x	-1%	x	x	x	x
N/C(=N\OC(=O)Cc1cccc2ccccc12)c1ccccn1	49*	-1%	161*	0%	3%	-9%
Cc1nc2ccc(NC(=O)Cc3c(F)cccc3Cl)cc2s1	31*	2%	53*	1%	3%	12%
O=S(=O)(NCC(c1cccs1)S(=O)(=O)c1ccccc1)c1ccc(F)c(C(F)(F)F)c1 (stereo not drawn)	x	0%	x	x	x	u
SMILES	Cycloheximide cs	Tb PYK inh	Shiga inhibitor	LmPK inhibitor	FBPA Giardia inh	Sm TGR block
O=C(c1ccc(CS(=O)(=O)c2ccc(Br)cc2)o1)N1CCCC1	-2	-11%	23	1%	-2%	0%
CC(C)(C)c1cc2nc(NCCOc3ccccc3)ccn2n1	x	-13%	x	x	x	x
COc1ccc(CC(=O)NNc2ncnc3c2cnn3-c2ccccc2)cc1	-3	-11%	17	1%	9%	-18%
C/C=C/OC(=O)NC(c1ccccc1)[C@@]1(C(=O)OC)CCCC1=O (stereo partly drawn)	x	x	x	x	-1%[12.9 µM]	x
Cc1ccccc1OCC(=O)N1CCN(C(=O)COc2ccccc2C)CC1	2	1%	1	-3%	x	-1%
CNC(=O)c1ccccc1Sc1ccc2c(/C=C/c3ccccn3)n[nH]c2c1	x	0%	x	x	x	x
CCCN(C(=O)CSc1nnnn1-c1ccccc1OC)C1CCS(=O)(=O)C1 (stereo not drawn)	-1	7%	-5	-2%	-1%	8%
Cc1cccc(NC(=S)NCc2ccc(F)cc2)c1	4	-6%	-5	-2%	-2%	-29%
CCOc1cc(-c2ccccc2)nc(N)n1	49*	-4%	106*	-14%	6%	7%
C[C@H](NS(=O)(=O)c1ccc(F)cc1)C(=O)OCC(=O)c1c(N)n(C)c(=O)n(C)c1=O	x	-4%	x	x	x	x
COc1ccc(C(C)=O)cc1COc1ccccc1[N+](=O)[O-]	4	1%	10	0%	4%	11µM*
CCOC(=O)Cc1nnc(NC(=O)c2cccc(OCC)c2)s1	8	7%	49	1%	1%	2%
COc1ccc(/C=C/C(=O)c2ccc(Cl)cc2)c(OC)c1	43*	1%	80*	-4%	-14%	6%
COc1ccccc1NC(=O)c1c[nH]c2ccccc12	34*	-19%	52*	1%	-7%	-1%
c1ccc(COn2nnc3ccccc32)c(COn2nnc3ccccc32)c1	0	-18%	-6	8%	u	4%
COc1ccccc1C(=O)Nc1ccccc1SC(=O)c1ccccc1OC	26*	7%	72*	-1%	6%	u
Nc1c(C(=O)c2ccco2)oc2ccccc12	21*	x	24*	4%	4%	-7%
COC(=O)CNC(c1ccccc1)c1cc(Br)ccc1NC(=O)CNC(=O)OCc1ccccc1 (stereo not drawn)	-1	7%	-7	2%	-3%	-2%
O=C(CCOc1ccccc1)N(Cc1cccnc1)c1nc2ccc(F)cc2s1	x	-6%	x	x	x	4µM*
CCCCn1nnnc1C(c1cc2ccccc2o1)N(C)Cc1ccc(Cl)cc1 (stereo not drawn)	x	-2%	x	x	x	x
